Reference: PubChem BioAssay (NCI)
The panel holds about 83,000 compounds, 20% with a hit somewhere; the sample as a whole holds those more often.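 Activity criterion: percent growth below 10, measured after cells in 96-well plates were exposed to a single compound concentration for 48 hours.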 Active and inactive are the calls of the source.

System: MCF7 breast
Experiment: NCI-60 one-dose screen, 48 h (100 = growth as untreated, 0 = no growth, -100 = all killed)
Conditions: 10 µM

Row | Structure (SMILES) | growth
1 | COc1ccc(-c2onc(N)c2-c2cc(OC)c3c(c2)OCO3)cc1 | 8.88% (active)
2 | C[C@]12CC[C@@H]3c4ccc(O)cc4CC[C@H]3[C@@H]1CC[C@@H]2NS(=O)(=O)c1ccc(C(F)(F)F)cc1 | 2.42% (active)
3 | O=C(CSc1nnc(-c2ccc(Cl)cc2)o1)Nc1ccc(C(=O)/C=C/c2ccc(Cl)cc2)cc1 | 78% (inactive)
4 | Cc1cc(CCNC=O)c(C)c2c1sc1ccccc12 | 100% (inactive)
5 | COc1cc2cc(Oc3ccc(NC(=O)c4ccc(Cl)c(C(F)(F)F)c4)cc3)c(C)nc2cc1OC | 24.8% (inactive)
6 | CC(C)(C)c1ccc(S(=O)(=O)N[C@H]2CC[C@H]3[C@@H]4CCc5cc(O)ccc5[C@H]4CC[C@]23C)cc1 | 14.9% (inactive)
7 | COc1cc2cc(Oc3ccc(NC(=O)c4cccc(C(F)(F)F)c4)cc3)c(C)nc2cc1OC | 31% (inactive)
8 | COc1ccc(/C=C2\CCCC3=C2NC(N)=NC3c2ccc(OC)c(OC)c2)cc1OC (stereo not given) | 27.6% (inactive)
9 | Cc1c(Cl)cccc1NC(=O)CN1CCOCC1 | 98.1% (inactive)
10 | CC(C)(C)OC(=O)N1CCc2c(sc3ncnc(N/N=C/c4ccc(Br)cc4)c23)C1 | 12.6% (inactive)
11 | CCCCc1oc2ccccc2c1C(=O)c1cc(I)c(OCCN(CC)CC)c(I)c1 | -67% (active)
12 | CCc1c2c(nc3ccc(OC(=O)N4CCC(N5CCCCC5)CC4)cc13)-c1cc3c(c(=O)n1C2)COC(=O)[C@]3(O)CC | 3.64% (active)
13 | NS(=O)(=O)Oc1ccc(-c2ccc3sccc3c2)cc1 | 120% (inactive)
14 | O=C(Nc1ccc(OS(=O)(=O)c2ccccc2)cc1)C1CCCCC1 | 97% (inactive)
15 | S=c1cnc2ccccc2[nH]1 | 72.9% (inactive)
16 | COc1cc(-c2nn(-c3cccc(NC(=O)NCCNC(=O)c4cccc(C(F)(F)F)c4)c3)cc2-c2ccncc2)ccc1Cl | 12.7% (inactive)
17 | C[C@@H](O)[C@H]1C(=O)N2C(C(=O)O)=C(SCCN=CN)C[C@H]12 | -6.51% (active)
18 | CC[C@@H](C(=O)[C@@H](C)[C@@H](O)[C@H](C)[C@@H]1O[C@@H]([C@@H](CC)C(=O)O)CC[C@@H]1C)C1O[C@]2(C=CC(=O)[C@]3(CC[C@@](C)([C@H]4CC[C@](O)(CC)[C@H](C)O4)O3)O2)[C@H](C)C[C@@H]1C (stereo not given in full) | 11.2% (inactive)
19 | CCC(c1ccc(OC)cc1)C(CC)c1ccc(O)c(CN2CCN(C)CC2)c1 (stereo not given) | 50.9% (inactive)
20 | COc1ccc(C(=O)N2C=Cc3ccccc3C2C#N)cc1 (stereo not given) | 96.4% (inactive)

Row | Structure (SMILES) | growth
21 | Cc1cc(SC#N)cc(C(C)(C)C)c1O | 97.4% (inactive)
22 | COc1ccc(-c2n[nH]nc2-c2cc(OC)c3c(c2OC)OCO3)cc1 | 27.7% (inactive)
23 | CN1C(C(=O)Nc2ccccn2)=C(O)c2sc(Cl)cc2S1(=O)=O | 96.6% (inactive)
24 | Clc1ccc2c(c1)C(N1CCNCC1)=Nc1ccccc1O2 | 28.9% (inactive)
25 | CC(C)(C)c1ccc(S(=O)(=O)N[C@H]2CC[C@H]3[C@@H]4CCc5cc(O)c([N+](=O)[O-])cc5[C@H]4CC[C@]23C)cc1 | 54.1% (inactive)
26 | COc1cc(-c2csc(NC(=O)Nc3ccc(Cl)c(C(F)(F)F)c3)n2)cc(OC)c1OC | -9.68% (active)
27 | Brc1ccc2c(c1)-c1ccccc1C1=NCCN12 | -5.53% (active)
28 | CC(C)N(CCOc1cccc(-c2nc3sccn3c2-c2ccnc(S(C)(=O)=O)n2)c1)C(C)C | 54.4% (inactive)
29 | Cc1ccc(/C=C/C(=O)C(=O)/C=C/c2ccc(C)cc2)cc1 | 23.8% (inactive)
30 | O=C(Nc1cc(Cl)cc2c1-c1ccc(Cl)cc1C2O)C(Cl)Cl (stereo not given) | 64.5% (inactive)
31 | COc1cc(Cc2cc(-c3ccccc3)n[nH]c2=O)cc(OC)c1OC | 34.9% (inactive)
32 | Cc1cc(C(C#N)c2ccc(Cl)cc2)c(Cl)cc1NC(=O)c1cc(I)cc(I)c1O (stereo not given) | 43.2% (inactive)
33 | C/C=C/C1=CN2C(=O)c3cc(OC4OC(C)C(NC)C(C)(O)C4O)c(C)c(O)c3N=C[C@@H]2C1 (stereo not given in full) | 0.963% (active)
34 | CNC(=O)c1c(I)c(NC(C)=O)c(I)c(C(=O)O)c1I | 108% (inactive)
35 | COc1ccc(Nc2cnc3cc(NS(=O)(=O)c4ccc(C)cc4)ccc3n2)cc1 | 61.6% (inactive)
36 | COc1cc(-c2nn(-c3ccc(NC(=O)NCCCNC(=O)c4ccccc4)cc3)cc2-c2ccncc2)ccc1Cl | 12.8% (inactive)
37 | OCC1OC(n2ccc3c(NO)ncnc32)C(O)C1O (stereo not given) | -0.414% (active)
38 | C[C@]12CC[C@@H]3c4ccc(OS(=O)(=O)O)cc4CC[C@H]3[C@@H]1CC[C@@H]2NS(=O)(=O)c1ccc(-c2ccccc2)cc1 | 30.2% (inactive)
39 | CCN1CCN(CCC(=O)Nc2cccc(-n3cc(-c4ccncc4)c(-c4ccc(Cl)c(OC)c4)n3)c2)CC1 | 15.5% (inactive)
40 | COc1ccc(-c2nnc(SCC(=O)Nc3ccc(C(=O)/C=C/c4ccccc4)cc3)n2-c2ccccc2)cc1OC | 36.4% (inactive)
